Measured values taken from PubChem BioAssay AID1347139 (National Center for Advancing Translational Sciences (NCATS), 2019).
The other results are listed elsewhere or left out. Results filed as inconclusive are left out. Unmarked numbers belong to inactive results. The source made the active and inactive calls. Calls come from the whole dose curve; as a rule, active = well fitted inhibition curve with a large enough effect; inconclusive = small, poorly fitted or top-dose-only effect; inactive = no such curve, though single readings can be large or run the other way.

test: qHTS of pediatric cancer cell lines to identify multiple opportunities for drug repurposing: Orthogonal 3D viability screen for TC32 cells; conditions: TC32 3D spheroid viability, PI/Hoechst imaging, 72 h; series mostly up to 30.7 µM; activity change, negative = less viable: at the top concentration
Description: Drug repurposing or repositioning has been offered as a strategy for drug development in oncology programs. This approach has special potential for childhood cancers and other rare or orphan diseases, where the expected return on new drug development has been a disincentive to pharmaceuticals. […] In this project we exploit the poly-pharmacology of drugs to discover new indications via phenotypic screening of a panel of 19 well-characterized cell lines derived from solid tumors seen in children and adolescents. The goal is to identify approved drugs with previously unrecognized anticancer properties that has the potential to reveal new mechanisms and biological processes involved in carcinogenesis or drug resistance. We employed a titration-based paradigm (quantitative high-throughput screening or qHTS), where all compounds were tested at multiple concentrations for their effect on cell viability. Concentration-response curves (CRCs) were derived directly from the primary screen, and both potency and efficacy values were used to identify compounds with robust bioactivity profiles. […] These two assays will be used to validate active compounds and assess the correlation of compound's potency in 2D vs 3D cultures on selected cell lines. Assay Submitter: Nathalia J. Martinez, National Center for Advancing Translational Sciences, National Institutes of Health, Rockville, MD, USA; email: natalia.martinez@nih.gov Shen, M et al. Quantitative high-throughput phenotypic screening of pediatric cancer cell lines identifies multiple opportunities for drug repurposing. Oncotarget 2017 Dec 19;9(4):4758-4772. PMID 29435139.
The cells were obtained from University of North Carolina (UNC), Pediatric Preclinical Testing Program (PPT), and Coriell Institute (CI). qHTS viability in 3D culture: Cells were assayed in phenol red-free growth media at a density of 1,000 cells/well, with the exception of Daoy, and SH-N-SH which were assayed at 1,500 cells/ well. Thirty muL of cells were dispensed into 384-well, ULA, round bottom plates (Corning) using a Multidrop dispenser. Plates were spun down at 1,000 rpm for 1 min and incubated at 37 degrees C, 5% CO2, under a humidified atmosphere for either 24 (Daoy) or 48 hours (all other cell lines) to allow spheroid formation. Ninety-two nanoliter of compounds and controls (neutral control DMSO or positive control bortezomib at final concentrations of 0.5 µM) were subsequently transferred via GNF Pintool. Plates were sealed using a breathable seal (Diversified Biotech, Dedham, MA) and incubated for 72 hours at 37 degrees C. Spheroid viability was first determined by high-content imaging using Hoechst 33342 and Propidium Iodide (PI, ThermoFisher Scientific), followed by addition of CellTiter-Glo 3D (Promega). Specifically, 3 µL/well of PBS containing a 1:500 dilution of both dyes was dispensed using Multidrop. Dyes were incubated for 1 hour before imaging using the Celigo Image Cytometer. Then, 20 µl of CellTiter-Glo 3D were added per well. Plates were incubated for 30 min at RT on a VWR microplate shaker (300 rpm) and analyzed for luminescence intensity using a ViewLux High-throughput CCD imager equipped with clear filters. Image analysis was done using the Celigo Tumorsphere 1+2+3 application software as previously described. […] The data were exported to Excel, and the average fluorescent intensities were used to calculate the ratio of PI over Hoechst, which was used to quantify viability. […]

SMILES | activity change, negative = less viable [%] | Potency
C=C1C(=CC=C2CCC[C@]3(C)[C@@H]([C@H](C)C=C[C@H](C)C(C)C)CC[C@@H]23)C[C@@H](O)C[C@@H]1O | -17.7 | 
CC[C@]1(O)C[C@@H]2CN(CCc3c([nH]c4ccccc34)[C@@](C(=O)OC)(c3cc4c(cc3OC)N(C)[C@H]3[C@@](O)(C(=O)OC)[C@H](OC(C)=O)[C@]5(CC)C=CCN6CC[C@]43[C@@H]65)C2)C1 |  | 32.3 nM (active)
COC(=O)Nc1nc2ccc(Sc3ccccc3)cc2[nH]1 |  | 810 nM (active)
CC(NCc1ccc2c(c1)nc(NC(=O)c1ccc(-c3cn[nH]c3)s1)n2CC(C)(C)O)C(C)(C)C (stereo not given) |  | 1620 nM (active)
CC[C@H]1CN2CCc3cc(OC)c(OC)cc3[C@@H]2C[C@@H]1C[C@H]1NCCc2cc(OC)c(OC)cc21 |  | 323 nM (active)
